# From PubChem BioAssay
# The list shows a part of the results. Activity calls are given as the source filed them. Unless noted, the rule behind the calls is not given here.
# Tests used:
# [1] = Brca1-Bard1 BiLC signal decrease – luminescence, single concentration, counter-screen for Mdm2/MdmX interaction inhibitor project, confirmation (AID 504668); details: Brca1/Bard1 bimolecular luciferase complementation counterscreen, at 8 µM, stronger effect = higher value
# [2] = NFkB reporter suppression in cystic fibrosis bronchial cells – cell-based, uHTS hits, panel, cytotoxicity readout, dose response (AID 624344); details: CF bronchial epithelial cells, PAF-induced NFkB reporter inhibition, with PAF, run 1; at 79 µM (top of the series) unless noted
# [3] = as above; details: CF bronchial epithelial cells, PAF-induced NFkB reporter inhibition, with PAF, run 2; at 79 µM (top of the series) unless noted
# [4] = target: Tumor necrosis factor receptor superfamily member 10B (Homo sapiens) (UniProt O14763); assay: viability loss of caspase-8 NB7 cells with TRAIL – with/without TRAIL, luminescence panel, confirmation (AID 651596; in the data active = activity above about 50%); details: NB7 neuroblastoma + caspase-8, TRAIL sensitization, NB7 Caspase-8, with TRAIL, mean of runs, at 10 µM, stronger effect = higher value
# Tumor necrosis factor receptor superfamily member 10B (Homo sapiens), sequence (O14763 whole entry, looked up): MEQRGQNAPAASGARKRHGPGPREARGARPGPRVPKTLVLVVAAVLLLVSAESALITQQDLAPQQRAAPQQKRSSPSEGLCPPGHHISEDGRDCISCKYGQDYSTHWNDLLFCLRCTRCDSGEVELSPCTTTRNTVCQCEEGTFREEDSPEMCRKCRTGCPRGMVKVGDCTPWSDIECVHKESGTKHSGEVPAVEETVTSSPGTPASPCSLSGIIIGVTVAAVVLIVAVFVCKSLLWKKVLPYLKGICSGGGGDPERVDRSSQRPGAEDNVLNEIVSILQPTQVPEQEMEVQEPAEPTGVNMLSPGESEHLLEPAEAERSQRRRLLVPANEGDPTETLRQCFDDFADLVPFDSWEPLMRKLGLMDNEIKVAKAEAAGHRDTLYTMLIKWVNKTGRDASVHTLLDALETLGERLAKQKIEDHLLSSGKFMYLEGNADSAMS
# [5] = as above; details: NB7 neuroblastoma + caspase-8, without TRAIL, NB7 Caspase-8, without TRAIL, mean of runs, at 10 µM
# [6] = HIF-2a driven luciferase blockers, single dose – luminescence, 786-0 RCC cells, confirmation (AID 651580;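 active = mean inhibition across four replicates of at least 40 percent at the single tested concentration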); details: HIF-2a luciferase reporter luminescence, overnight, at 18.8 µM, stronger effect = higher value
# [7] = HIF-1a luciferase reporter signal reduction – MiaPaCa-2 cells, single concentration, counter-screen for HIF-2a inhibitor project, confirmation (AID 651589;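 active = mean inhibition of the reporter signal across four replicates at the single tested dose of 50% or more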); details: MiaPaCa-2 HIF-1a luciferase reporter, desferoxamine, overnight; at 18.8 µM; stronger effect = higher value
compound,measurement,setting,value
CCCN(CCC)c1ncnc2nc[nH]c12,inhibition,[1],34.6% (active)
same,inhibition,[2],109%
same,inhibition,[3],108%
NC(=O)N/N=C/c1c(Sc2nnnn2-c2ccccc2)nc2ccccn2c1=O,inhibition,[1],23.4% (active)
same,inhibition,[2],103%
same,inhibition,[3],105%
COc1cccc(N2CCN(c3ncnc4c3cnn4-c3ccc(C)cc3C)CC2)c1,inhibition,[1],28% (active)
same,activity,[4],97.8%
same,activity,[5],96%
CCCCCc1ccc(OCCCC[n+]2ccccc2)c(CCCCC)c1,inhibition,[1],24.6% (active)
same,activity,[4],24.6%
same,activity,[5],56.7%
CCN(CC)CCCNc1ccc(-c2nnc(-c3ccc(OCC(C)C)cc3)o2)cn1,inhibition,[1],23.9% (active)
same,activity,[4],82.5%
same,activity,[5],97.9%
CC1CCc2c(sc3nc(C(C)(C)C)nc(N4CCN(C(=O)CCl)CC4)c23)C1 (stereo unspecified),inhibition,[1],34.8% (active)
same,activity,[4],98.8%
same,activity,[5],99.2%
COC(=O)C1=C(C)N(Cc2ccccc2)C(=NCC(C)C)N[C@H]1c1cccc(C(F)(F)F)c1,inhibition,[1],26.2% (active)
same,activity,[4],25.1%
same,activity,[5],6.62%
Cc1ccc(C)c(C(=O)Cn2ncc(Cl)c(Cl)c2=O)c1,inhibition,[1],31.7% (active)
same,activity,[4],99.7%
same,activity,[5],99.3%
CCCCn1c(CCl)nc2cc(S(=O)(=O)N3CCOCC3)ccc21,inhibition,[1],30.4% (active)
same,activity,[4],92.6%
same,activity,[5],76.2%
O=C(Nc1ccc(OC(F)F)cc1)Nc1cccc(C(F)(F)F)c1,inhibition,[1],24.4% (active)
same,activity,[4],85.3%
same,activity,[5],69.6%
CC(=O)Nc1ccc(NC2=Nc3ccccc3N3C2=Nc2c(c(C)nn2-c2ccccc2)C3c2ccccc2)cc1 (stereo unspecified),inhibition,[1],32.1% (active)
same,activity,[4],89.4%
same,activity,[5],73.6%
Cc1ccc2nc(/C(C#N)=C\c3ccc([N+](=O)[O-])o3)[nH]c2c1,inhibition,[1],29.9% (active)
same,activity,[4],95.6%
same,activity,[5],99%
O=C(Nc1ccc2c(c1)OCCO2)c1cccc2nc3ccccc3nc12,inhibition,[1],27.6% (active)
same,activity,[4],59.7%
same,activity,[5],77.5%
COC(=O)c1c(NC(=O)c2ccc(OC(C)C)cc2)sc2c1CC(C)(C)NC2(C)C,inhibition,[1],23.6% (active)
same,activity,[4],43.5%
same,activity,[5],31.2%
CN(C)CCCNC(=O)c1ccc(-c2nc(-c3ccc(Cl)cc3)cs2)cc1,inhibition,[1],28.3% (active)
same,activity,[4],95.2%
same,activity,[5],97.6%
O=C(C[C@@H]1C/C=C/CC[C@H](Cc2ccc(F)cc2)C(=O)OC[C@@H](Cc2ccccc2)NC1=O)N[C@H](CO)Cc1ccccc1,inhibition,[1],29.8% (active)
same,activity,[4],87.7%
same,activity,[5],95.8%
O=C(CCl)N(C/C=C/c1ccccc1)c1ccc2c(c1)OCCO2,inhibition,[1],26.4% (active)
same,activity,[4],97.8%
same,activity,[5],94%
Cc1ccc2sc(N(CCCN(C)C)C(=O)CCS(=O)(=O)c3ccccc3)nc2c1C,inhibition,[1],29.9% (active)
same,activity,[4],62%
same,activity,[5],93%
CC(C)(C)c1ccc(C(=O)O/N=C(\N)c2ccccc2)cc1,inhibition,[1],23.3% (active)
same,activity,[4],99.4%
same,activity,[5],99.6%
O=C(/C=C/c1ccccc1)NC(NC(=S)Nc1ccc(Cl)cc1)C(Cl)(Cl)Cl (stereo unspecified),inhibition,[1],23.7% (active)
same,activity,[4],37.1%
same,activity,[5],30.2%
Cc1ccc(N(Cc2cc(=O)[nH]c3ccccc23)C(=O)CCl)cc1,inhibition,[1],25.3% (active)
same,inhibition,[6],76.7% (active)
same,inhibition,[7],107% (active)
same,activity,[4],99.1%
same,activity,[5],99.3%
COc1ccccc1C(=O)Nc1nc(-c2ccc(S(=O)(=O)N3CCOCC3)cc2)cs1,inhibition,[1],29.5% (active)
same,activity,[4],89.5%
same,activity,[5],80.6%
N#CC1(NC(=O)Cn2ncc(Cl)c(Cl)c2=O)CCCCC1,inhibition,[1],29.6% (active)
same,activity,[4],98.5%
same,activity,[5],99.2%
Cn1c(=NC(=O)CCl)sc2ccccc21,inhibition,[1],28.7% (active)
same,activity,[4],99.5%
same,activity,[5],98.7%
C(=N\Nc1nncc2ccccc12)/c1ccccn1,inhibition,[1],29.9% (active)
same,activity,[4],78.7%
same,activity,[5],80.2%
CCCCCc1cc(=O)oc2c(C(CCN3CCCCC3)c3cc(OC)c(OC)c(OC)c3)c(OC)cc(OC)c12 (stereo unspecified),inhibition,[1],26.6% (active)
same,activity,[4],45.4%
same,activity,[5],36.5%
CCCCCCCNC(=O)C1(CC2CC(c3ccc(Cl)cc3)=NO2)CCNCC1 (stereo unspecified),inhibition,[1],25.4% (active)
same,activity,[4],41.9%
same,activity,[5],93.1%
CCCCCN=C(N)N/N=C/c1c[nH]c2ccc(OC)cc12,inhibition,[1],30.4% (active)
same,activity,[4],96.9%
same,activity,[5],98%
NC(=O)c1oc2ccccc2c1NC(=O)c1ccc([N+](=O)[O-])o1,inhibition,[1],31.8% (active)
same,activity,[4],69.1%
same,activity,[5],96.5%
Cn1ncc2c(O/N=C(\N)c3ccc(C(F)(F)F)cc3)ncnc21,inhibition,[1],24.2% (active)
same,activity,[4],98.8%
same,activity,[5],98.8%
Cn1c(N)c(C(=O)COC(=O)c2ccccc2C(=O)c2ccc(Cl)c([N+](=O)[O-])c2)c(=O)n(C)c1=O,inhibition,[1],26.2% (active)
same,activity,[4],98.5%
same,activity,[5],99%
CC(C)(C)c1ccc(C2CC2C(=O)N/N=C\c2ccc[nH]2)cc1 (stereo unspecified),inhibition,[1],30.5% (active)
same,activity,[4],79.5%
same,activity,[5],96.8%
COc1ccc(NC(=O)c2nc(S(=O)(=O)Cc3cccc(C)c3)ncc2Cl)c(OC)c1,inhibition,[1],23.1% (active)
same,activity,[4],30%
same,activity,[5],66.4%
O=C(Nc1ccc(OCC(F)(F)C(F)F)c(C(F)(F)F)c1)c1ccc(Cl)cc1,inhibition,[1],34% (active)
same,activity,[4],87.3%
same,activity,[5],65.7%
Cn1c(=O)c(C(=O)Nc2ccccn2)c(O)c2ccccc21,inhibition,[1],28.9% (active)
same,activity,[4],60.7%
same,activity,[5],58.8%
COC(=O)c1sc(NC(=O)c2cc(-c3ccccc3)nc3ccccc23)c(C#N)c1C,inhibition,[1],35.4% (active)
same,activity,[4],52.7%
same,activity,[5],39.1%
COC(=O)Cc1ccc(NC(=O)c2ccc(C(C)(C)C)cc2)cc1,inhibition,[1],28.9% (active)
same,activity,[4],76.2%
same,activity,[5],77.3%
CC(NC(=O)Nc1nnc(C(F)(F)F)s1)(C(F)(F)F)C(F)(F)F,inhibition,[1],32.9% (active)
same,activity,[4],43.9%
same,activity,[5],43.1%
